About 79,000 compounds went through this panel and 15% of them were active in at least one assay; those are over-represented in the sample as a whole. A number with no mark means an inactive call. The source made the active and inactive calls. Cut-off read from the data, not from the text of the source: active = growth inhibition above about 70%; inactive = the rest.
Tests used:
[1] = NCI Yeast Anticancer Drug Screen. Data for the rad50 strain (AID 155);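 note: 0% = growth of vehicle-only cultures of the same strain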; settings: S. cerevisiae rad50 strain growth inhibition, hits give high values
Outline: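 Vehicle-treated cultures provide the reference for the growth inhibition reported for compound-exposed, repair-deficient yeast.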

[2] = NCI Yeast Anticancer Drug Screen. Data for the mec2-1 strain (AID 157); settings: S. cerevisiae mec2-1 strain, hits give high values
Outline: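 Growth inhibition is read against vehicle-treated controls after compound exposure of the mec2-1 yeast strain, which is defective in DNA damage repair or cell cycle control.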

[3] = NCI Yeast Anticancer Drug Screen. Data for the sgs1 mgt1 strain (AID 161);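 note: 0% = growth of cultures given vehicle only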; settings: S. cerevisiae sgs1 mgt1 strain, hits give high values
Outline: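 Percent growth inhibition was derived by comparing compound-exposed mutant yeast with vehicle-exposed cultures. The strain carries alterations in DNA damage repair.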

[4] = NCI Yeast Anticancer Drug Screen. Data for the cln2 rad14 strain (AID 165);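 note: 0% = growth equal to vehicle treated cultures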; settings: S. cerevisiae cln2 rad14 strain, hits give high values
Outline: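 Growth inhibition, relative to vehicle-treated controls, is the read-out. The test organism is a yeast strain with defined genetic alterations, cln2 rad14.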

[5] = NCI Yeast Anticancer Drug Screen. Data for the bub3 strain (AID 167); settings: S. cerevisiae bub3 mutant strain, hits give high values
Outline: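 Mutant yeast screening strain plus compound; vehicle-treated cultures serve as the 0% inhibition reference.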

[6] = NCI Yeast Anticancer Drug Screen. Data for the mlh1 rad18 strain (AID 175); settings: S. cerevisiae mlh1 rad18 strain growth inhibition, hits give high values
Outline: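 Cells of a genetically altered yeast strain, deficient in DNA damage repair, were treated with compound. Their growth was then compared with that of vehicle-treated cultures to give inhibition.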

[7] = at 5.0 µM (retest, dose inferred, filed as 0.5)
[8] = at 50.0 µM (retest, dose inferred, filed as 5.0)

SMILES	growth inhibition [1, 7]	growth inhibition [1, 8]	growth inhibition ([1]; at 50.0 µM)	growth inhibition [2, 7]	growth inhibition [2, 8]	growth inhibition ([2]; at 50.0 µM)	growth inhibition [3, 7]	growth inhibition [3, 8]	growth inhibition ([3]; at 50.0 µM)	growth inhibition [4, 7]	growth inhibition [4, 8]	growth inhibition ([4]; at 50.0 µM)	growth inhibition [5, 7]	growth inhibition [5, 8]	growth inhibition ([5]; at 50.0 µM)	growth inhibition [6, 7]	growth inhibition [6, 8]	growth inhibition ([6]; at 50.0 µM)
O=C1C(C(Nc2ccccc2)c2ccccc2)=C([O-])c2ccccc21.O=C1C(C(Nc2ccccc2)c2ccccc2)=C([O-])c2ccccc21.[Ni+2] (configuration not stated)	57%	81% (active)	63.3%	33%	55%	71% (active)	49%	80% (active)	36.6%	46%	46%	55.8%	51%	84% (active)	73.8% (active)	39%	81% (active)	63.1%
O=[N+]([O-])c1ccc(N2CCOCC2)c2c1no[n+]2[O-]	98% (active)	99% (active)	90.9% (active)	99% (active)	100% (active)	94% (active)	94% (active)	99% (active)	89% (active)	55%	99% (active)	74% (active)	91% (active)	99% (active)	92.2% (active)	98% (active)	99% (active)	84.2% (active)
CCCCCCCCCCCCCCCCCC[N+](C)(C)C (tested in a mixture with another compound)	99% (active)	99% (active)	2.1%	98% (active)	99% (active)	13.1%	99% (active)	99% (active)	73.5% (active)	78% (active)	98% (active)	13.2%	99% (active)	97% (active)	-1.15%	99% (active)	99% (active)	-2.5%
O=[N+]([O-])c1ccc(N(CCO)CCO)c2c1no[n+]2[O-]	39%	92% (active)	81.4% (active)	25%	70% (active)	54.4%	35%	83% (active)	69.2%	8%	44%	44.3%	4%	40%	61.5%	42%	90% (active)	78.8% (active)
CC(CCC/C=C/CCCN(C)C(=N)N)CC(C)C1OC(=O)C(C)C(O)/C=C/C(C)C(O)C(C)C(O)C(C)C(O)CCCC(O)CC2(O)OC(CC(OC(=O)CC(=O)O)CC(O)CC(O)C(C)C(O)/C=C/C=C/C1C)CC(O)C2O (configuration not stated)	-79%	99% (active)	92.9% (active)	7%	99% (active)	94.1% (active)	6%	99% (active)	93.6% (active)	21%	99% (active)	92.2% (active)	9%	99% (active)	93.1% (active)	13%	99% (active)	92.8% (active)
CCC[CH2][Sn]1([CH2]CCC)[O]C2C(O)OC(CO)C(O)C2[O]1 (configuration not stated)	84% (active)	99% (active)	99% (active)	74% (active)	99% (active)	99.3% (active)	82% (active)	99% (active)	99% (active)	64%	99% (active)	99% (active)	80% (active)	99% (active)	98.7% (active)	81% (active)	99% (active)	98.6% (active)
C[AsH](C)CC[AsH](C)C.C[AsH](C)CC[AsH](C)C.C[AsH](C)CC[AsH](C)C.[Ni]	79% (active)	98% (active)	96.9% (active)	51%	99% (active)	95% (active)	93% (active)	99% (active)	96.7% (active)	74% (active)	97% (active)	93.5% (active)	68%	99% (active)	96.5% (active)	56%	99% (active)	96.5% (active)
COc1ccc(P2(=S)Oc3ccc(C(c4ccccc4)(c4ccccc4)c4ccccc4)cc3O2)cc1 (configuration not stated)	36%	96% (active)	38.6%	11%	98% (active)	64.3%	34%	96% (active)	54.7%	24%	98% (active)	63.2%	7%	98% (active)	48.9%	34%	98% (active)	58.1%
CCOC(=O)C1=C(C)/C(=C/c2[n-]c(C)c(C(=O)OCC)c2C)N=C1C.CCOC(=O)C1=C(C)/C(=C/c2[n-]c(C)c(C(=O)OCC)c2C)N=C1C.[Zn+2]	4%	55%	99% (active)	2%	47%	99.3% (active)	2%	34%	98.8% (active)	7%	6%	98.2% (active)	4%	55%	99.4% (active)	6%	55%	98.2% (active)
CO/C1=C\C(C)=C\C(C)C(O)C(C)C/C(C)=C/C=C/C(OC)C(C(C)C(O)C(C)C2(O)CC(O)C(C)C(C(C)C)O2)OC1=O (configuration not stated)	1%	84% (active)	85.2% (active)	-11%	59%	77.3% (active)	8%	85% (active)	84.5% (active)	9%	78% (active)	74.1% (active)	5%	88% (active)	86.2% (active)	0%	88% (active)	81.2% (active)
CCCCCCCC[As](C)(=O)O	-151%	-121%	4.95%	-54%	-47%	2.85%	-67%	-55%	4.5%	-72%	-59%	11.4%	-75%	-71%	-12.1%	-144%	-88%	6.2%
CN(C)c1ccc(C2N(Cc3ccc(N(CCCl)CCCl)cc3)CCCN2Cc2ccc(N(CCCl)CCCl)cc2)cc1	1%	86% (active)	52.5%	-18%	55%	5.2%	-1%	79% (active)	76.7% (active)	-1%	65%	-6.3%	0%	95% (active)	3.5%	-1%	99% (active)	32.9%
c1ccc2c(c1)[O][Sn][O]2	0%	6%	98.8% (active)	1%	3%	99.2% (active)	-1%	1%	39.8%	0%	-1%	98.8% (active)	-1%	2%	99.4% (active)	1%	3%	99% (active)
CCC(C)c1cnc(CC(C)C)c(=O)n1O (configuration not stated)	87% (active)	99% (active)	91% (active)	26%	99% (active)	88.8% (active)	75% (active)	98% (active)	90% (active)	68%	98% (active)	86.3% (active)	59%	98% (active)	90.7% (active)	73% (active)	99% (active)	89.6% (active)
CCCCCCCC(=O)[O][Hg][c]1ccccc1	99% (active)	99% (active)	99.5% (active)	100% (active)	100% (active)	99.8% (active)	100% (active)	100% (active)	99.7% (active)	99% (active)	99% (active)	99.5% (active)	100% (active)	99% (active)	99.8% (active)	100% (active)	100% (active)	99.7% (active)
ClCCN(CCCl)c1ccc(C2N(Cc3ccc(Cl)cc3)CCN2Cc2ccc(Cl)cc2)cc1	25%	86% (active)	79.4% (active)	44%	85% (active)	60.5%	53%	94% (active)	80.9% (active)	13%	85% (active)	46.9%	22%	71% (active)	48%	76% (active)	97% (active)	79.5% (active)
Clc1nc(Cl)nc(Nc2ccccc2Cl)n1	67%	96% (active)	99% (active)	40%	97% (active)	96.7% (active)	53%	98% (active)	98.9% (active)	21%	97% (active)	95.8% (active)	82% (active)	99% (active)	98.6% (active)	24%	95% (active)	97.2% (active)
C[SH+]c1ccccc1N=Cc1ccccn1.C[SH+]c1ccccc1N=Cc1ccccn1.[Ni+2].[O-][Cl+3]([O-])([O-])[O-]	-3%	11%	99% (active)	-5%	5%	97.2% (active)	-1%	12%	99.5% (active)	3%	7%	58.2%	-4%	2%	98.8% (active)	1%	16%	98% (active)
CCCCCc1cc(/C=C2/N=C(c3ccc[nH]3)C=C2OC)[nH]c1C	47%	77% (active)	83.9% (active)	49%	81% (active)	85.5% (active)	75% (active)	86% (active)	86.8% (active)	46%	81% (active)	84.3% (active)	80% (active)	79% (active)	83.8% (active)	71% (active)	77% (active)	84% (active)

Reference: PubChem BioAssay (NCI)
